# Screening results (PubChem BioAssay)
# Sampled rows, rich in hits. Any-hit rate of the full collection: about 8%.
# MCF10A rereplic – inducers of DNA re-replication in MCF 10A breast cells. MCF 10A DNA re-replication, Hoechst nuclear intensity, 48 h. Potency, µM (top dose mostly 46.1 µM), for the others: at the highest dose activity, positive = re-replication, actives largely listed as activators. hit rate 2.9% among 350,000; note: % of control where 0% means no effect; nearly all actives have a fitted effect of over 50% in size
# HT1080 IDH1KD tx – toxicity to HT-1080 IDH1 knockdown cells (counter line); Potency, µM (doses to about 46.1 µM), inactives show at the highest dose activity, negative = toxicity, hits mostly cytotoxic; hit rate 2% among 360,000; HT-1080 IDH1 knockdown viability, ATP luminescence, 48 h; AID 686971;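 note: 0% = DMSO wells and -100% = cell-free medium wells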
#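 IDH1KD HT-1080 cells, 750/well, RPMI + 5% FBS; compound pinned after 2 h settling; 48 h, 37 °C; CellTiter-Glo luminescence; % activity normalised to DMSO and no-cell wells; curves fitted, classed by r2 and efficacy.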
# HT1080-NT tox – kills 2HG-producing HT-1080-NT fibrosarcoma cells; Potency, µM (top dose mostly 46.1 µM), for inactives: at the top dose activity, negative = less viability, hits mostly cytotoxic; hit rate 1.6% among 360,000; HT-1080-NT fibrosarcoma viability, CellTiter-Glo ATP luminescence, 48 h;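 note: NT is the 2HG producing partner of a matched IDH1 knockdown line; 0% = DMSO-treated cells and -100% = media-only wells without cells; nearly all actives have a fitted effect of over 55% in size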
#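 Read-out is CellTiter-Glo luminescence after 10 minutes at room temperature, following 48 hours' compound treatment of HT-1080-NT cells (750 cells/well, RPMI, 5% FBS, 37 degrees C).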
# SW480 rereplic – inducers of DNA re-replication in SW480 colon cancer cells | SW480 DNA re-replication, Hoechst DNA content imaging, 48 h | Potency, µM (titrated, usually from 46.1 µM), inactives show at the top dose re-replication activation, most hits filed as activators | hit rate 1.8% among 340,000 | AID 624297; note: % of control where 0% means no effect; nearly all actives have a fitted effect of over 55% in size
#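 Image-based read-out: total Hoechst fluorescence of nuclei (405 nm excitation, 500-530 nm emission), with hits raising the fraction of high-intensity nuclei. SW480 colon cells incubated 48 hr with compounds at 37 C.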
# KB-V1 MDR tox – kills drug-selected multidrug resistant KB-V1 cells. KB-V1 MDR cells viability, CellTiter-Glo, 72 h. Potency, µM (top dose mostly 46.1 µM), most hits filed as cytotoxic. hit rate 3.4% among 400,000. AID 1347076; note: % is set by controls: 0 for no effect and ±100 for the full control effect; nearly all actives have a fitted effect of over 60% in size
#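 Readout: CellTiter-Glo luminescence, 10 min after addition. Cells: KB-V1 MDR subline, 72 h at 37 degrees C with compound. Analysis: corrected, normalized data fitted to concentration-effect curves.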
# KB-3-1 tox – KB-3-1 parental cell cytotoxicity | KB-3-1 viability, CellTiter-Glo ATP luminescence, 72 h | Potency, µM (series often up to 46.1 µM), usual class: cytotoxic | hit rate 1.4% among 400,000 | AID 1347075; note: % is set by controls: 0 for no effect and ±100 for the full control effect; nearly all actives have a fitted effect of over 60% in size
#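 Cytotoxicity measured as CellTiter-Glo luminescence after 72 h at 37 C. Compound titrations were pinned onto drug-naive KB-3-1 parental adenocarcinoma cells grown in DMEM with 10% FBS, and normalized data fitted to concentration-response curves.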
# * = called active by the depositor; i = inactive; ? = inconclusive; . = not tested or not shown; [ ] = dose if it differs, or a comment. Calls come from the whole dose curve; as a rule, active = well fitted curve in the direction sought with a large enough effect; inconclusive = small, poorly fitted or top-dose-only effect, or another doubt; inactive = no such curve, though single readings can be large; an effect the other way counts as inactive or inconclusive. Potency is the fitted concentration of half-maximal effect.
SMILES,MCF10A rereplic,HT1080 IDH1KD tx,HT1080-NT tox,SW480 rereplic,KB-V1 MDR tox,KB-3-1 tox
Cc1ccc(Nc2ncc(C(=O)Nc3ccc(F)cc3F)c3ccccc23)cc1Cl,.,.,.,.,i,i
COc1ccc(S(=O)(=O)N2CCN(C(=O)CCCN3C(=O)NC4(CCCC4)C3=O)CC2)cc1,?,2.1%,5.5%,?,i,i
COCCNC(=S)N1CCN(c2cccc(C)c2C)CC1,11.0%,-23.1%,-11.9%,-0.7%,20.6µM*,i
Cc1cccc(N(C)C(=O)c2cc3cc4ccc(C)cc4nc3o2)c1,10µM*,13µM*,?,?,11.6µM*,?
Cc1cc(NC(=O)c2ccc(S(=O)(=O)N(C)CC3CCCO3)cc2)no1 (stereo not given),18.0%,1.6%,-17.0%,2.0%,i,i
COc1ccc(NS(=O)(=O)c2ccc(N3CCCCC3)c(NC(=O)C(C)NC(N)=O)c2)cc1 (stereo not given),-6.7%,-2.9%,0.0%,16.3%,.,.
COc1ccc(NC(=O)COc2cccc(-n3cnnn3)c2)cc1Cl,-4.5%,-18.2%,?,6.51µM*,i,i
Cn1c(=O)c(C(=O)Nc2ccccc2S(N)(=O)=O)c(O)c2ccccc21,13.7%,-24.9%,-18.7%,-5.9%,?,i
COc1ccc(-c2cc(C(=O)OCC(=O)c3cccc([N+](=O)[O-])c3)c3cc(C)ccc3n2)cc1,18.4µM*,14.2%,16.8%,0.0%,i,i
CCC(C)c1ccccc1OCCn1c(CCNC(=O)C2CCCCC2)nc2ccccc21 (stereo not given),.,.,.,.,i,?
CCC(CO)Oc1cc(NCc2ccc(F)cc2)c2ncn(C(C)C)c2c1 (stereo not given),23.1µM*,-4.1%,-5.9%,?,i,i
O=C(Cc1ccc(F)cc1)NCc1ccc2c(c1)CCN2C(=O)c1ccc(F)cc1,.,.,.,.,i,i
Cc1ccc(C)c(S(=O)(=O)NNC(=O)Nc2ccccc2Cl)c1,-0.4%,-5.3%,2.9%,16.0%,i,i
CN(C)S(=O)(=O)c1ccc(NC(=O)CN2CCN(c3ccccn3)CC2)cc1,-3.9%,-4.4%,-21.9%,10.0%,?,?
CC1(C)CC(n2c(NCCO)nc3c(c2=O)C2(CCCC2)Cc2ccccc2-3)CCO1 (stereo not given),-2.0%,3.7%[9.24 µM],?,-2.4%,i,i
Cc1ccc(C)c(S(=O)(=O)Nc2cc3c4c(c2)CC(=O)N4CCC3)c1,-2.3%,-6.2%,-7.4%,2.0%,11.6µM*,?
O=C(Nc1sc2c(c1C(=O)NCc1ccco1)CCCC2)c1cc(=O)c2cc(Cl)ccc2o1,.,.,.,.,?,i
COc1ccc(C(=O)OCC(=O)NCC2CCCCC2)cc1F,8.2µM*,-9.6%,-20.8%,19.4%,i,i
COC(=O)CC1=C(C(=O)OC)C(c2cccs2)C(C#N)=C(N)O1 (stereo not given),-1.7%,11.1%,9.4%,0.4%,i,i
CN(CC(=O)Nc1cccc(F)c1)C(=O)c1ccc(C2SCCS2)cc1,19.7%,-18.2%,-4.8%,-12.5%,18.4µM*,?
O=C(Nc1cccc(S(=O)(=O)Nc2ccccc2Cl)c1)c1ccc(Cl)nc1,-51.5%,-8.2%,-4.5%,2.6%,2.59µM*,5.17µM*
CCc1ccc(N2CC(C)Cn3c2nc2c3c(=O)n(CC(=O)O)c(=O)n2C)cc1 (stereo not given),.,.,.,.,?,i
Cc1cc(C)nc(N/N=C/C2=C(N3CCOCC3)C(=C/c3ccccc3)/CC2)n1,8.2µM*,-5.0%,-1.9%,16.4µM*,2.31µM*,?
O=C(CSc1nc2ccccc2nc1Cc1ccccc1)N1CCc2ccccc21,.,.,.,.,i,i
CC(=O)Nc1ccc(C=CC=Cc2cccc([N+](=O)[O-])c2)cc1,?,-29.9%,-2.0%,?,20.6µM*,i
